The panel holds about 83,000 compounds, 20% with a hit somewhere; the sample as a whole holds those more often.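 Results are percent growth after 48 hours of single-concentration exposure. 100 means growth as in untreated cells, lower positive values show inhibition; negative values down to -100 show cell death.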 Active and inactive are the calls of the source. How the source made its calls: active means growth percent below 10; inactive means the rest.

One experiment concerns LOX IMVI melanoma. Description: NCI-60 one-dose screen, 48 h (100 = growth as untreated, 0 = no growth, -100 = all killed). As to conditions: 10 µM unless noted.
Turning to `CCn1cc(C(=O)O)c(=O)c2cc(F)c(N3CCN(S(=O)(=O)c4ccc(OC)c(OC)c4)CC3)cc21`, the growth was 85.8% (inactive).

Consider `COc1cc2nc(SCc3cc(OC)c(OC)c(OC)c3)n(Cc3ccccc3)c(=O)c2cc1OC`, for which the growth was 37.7% (inactive).

Regarding `O=[N+]([O-])c1cc(S(=O)(=O)OCC2CO2)ccc1Cl` (stereo unspecified), the growth was 39.1% (inactive).

As for `Nc1c(C(=O)Nc2ccccc2)sc2nc3c(cc12)CCC3`, the growth was 89.1% (inactive).

As for `COc1ccc([N+](=O)[O-])c(/C=C/C(=O)c2ccccn2)c1`, the growth is 41% (inactive).

As for `CC(C(=O)n1cc(-c2ccccc2)c(-c2ccccc2)c1)c1ccccc1` (stereo unspecified), the growth is 97.8% (inactive).

Take `CCNCc1ccncc1`: the growth is 93.6% (inactive).

For `NCCSC(c1ccccc1)(c1ccccc1)c1ccccc1`, the growth is 25.9% (inactive).

With `O=C(O)c1ccc(-n2c(=O)c3ccccc3c3ccccc3c2=O)cc1`, the growth is 103% (inactive).

For the molecule `COc1cc(/C=C2\C=C(c3ccc(F)cc3)N(Cc3ccccc3)C2=O)cc(OC)c1OC`, the growth was 65.3% (inactive).

In the case of `COc1ccc(/C=C2\C(=O)N(C(=O)c3csc(NC(C)=O)n3)N=C2C)cc1`, the growth was 96% (inactive).

Consider `COc1cccc(NC(=O)Cn2cc3c(=O)oc4ccccc4c3n2)c1`, for which the growth is 113% (inactive).

With `CNC(C)=O`, the growth is 95% (inactive).

As to `C=C1C(=O)O[C@H]2[C@H](O)[C@@H](C)CCC/C(C)=C/CC[C@@]3(C)O[C@@H]3C[C@@H]12`, the growth is 92% (inactive).

With `CC(=O)Nc1ccc(S(=O)(=O)NC(CCC(=O)Nc2ccc(Cl)cc2)C(=O)O)cc1` (stereo unspecified), the growth was 81.1% (inactive).

Consider `Cn1c(C(N)=O)cc2c1-c1nc(NC3CCCCC3)ncc1CCC2`, for which the growth is 89.6% (inactive).

`Cc1nc2sccn2c1-c1csc(Nc2ccccc2Cl)n1`: the growth was 45.5% (inactive).

Take `Cc1ccc(Cn2c(-c3cccs3)nc3ccccc32)cc1`: the growth was 82.5% (inactive).

Take `COC1=CC(c2ccc[nH]2)=N/C1=C\c1[nH]c(C)c(C(=O)CCCCC(=O)Nc2ccccc2)c1C`: the growth is -71.8% (active).

On to `COc1ccc(-c2cn[nH]c2-c2cc(OC)c3c(c2)OCCO3)cc1`, for which the growth was 30.2% (inactive).

`COc1ccc(/C=C/c2nc(N3CCOCC3)c3cc(F)c(F)cc3n2)cc1OC`: the growth is 36.4% (inactive).

Turning to `O=c1oc2cc(OS(=O)(=O)c3ccc(F)cc3)ccc2c2c1CCCCC2`, the growth is 88.1% (inactive).

As to `CCn1cc(C(=O)O)c(=O)c2cc(F)c(N3CCN(S(=O)(=O)c4ccc(Cl)cc4Cl)CC3)cc21`, the growth was -35.4% (active).

On to `O=C(CN1CCN(c2cc3c(cc2F)c(=O)c(C(=O)O)cn3C2CC2)CC1)Nc1ccc(C(=O)/C=C/c2ccccc2)cc1`, for which the growth is 5.67% (active).

On to `O=C(CC(O)c1ccncc1)c1ccccc1` (stereo unspecified), for which the growth is -38% (active).

For the molecule `CCn1cc(C(=O)O)c(=O)c2cc(F)c(N3CCN(S(=O)(=O)c4cccc5ccccc45)CC3)cc21`, the growth is -39% (active).

As to `CCN(CC)CCCC(C)N=c1cc(Nc2cc(=NC(C)CCCN(CC)CC)c3cc(OC)ccc3o2)oc2ccc(OC)cc12` (stereo unspecified), the growth is -77.7% (active).

With `NC(=S)NN=C1CCCCC1`, the growth is 77.9% (inactive).

Another experiment has as its system SK-MEL-28 melanoma. The experiment is described as above. As to conditions: 10 µM unless noted.
Regarding `CCNC(=O)CCCCC(=O)c1c(C)[nH]c(/C=C2\N=C(c3ccc[nH]3)C=C2OC)c1C`, the growth is 51.9% (inactive).

`CC(=O)OCC1OC(OCC2OC(OC(C)=O)C(OC(C)=O)C(OC(C)=O)C2OC(C)=O)C(OC(C)=O)C(OC(C)=O)C1OC(C)=O` (stereo unspecified): the growth is 104% (inactive).

For `Clc1ccc([I+]c2ccc(Cl)cc2Cl)c(Cl)c1`, the growth is 87.3% (inactive).

For `CCC(=O)Oc1cc(/C=C/C(=O)O[C@H]2C[C@H]3CN4CCc5c([nH]c6cc(OC)ccc56)[C@@H]4C[C@@H]3[C@@H](C(=O)OC)[C@@H]2OC)ccc1OC`, the growth was 88.8% (inactive).

Turning to `COC1=CC(c2ccc[nH]2)=N/C1=C\c1[nH]c(C)c(C(=O)CCCCC(=O)NCc2ccccc2)c1C`, the growth was 140% (inactive).

On to `COc1ccc(-c2nnc(COc3ccc(NS(=O)(=O)c4ccc(OC)cc4)cc3F)o2)cc1`, for which the growth was 97% (inactive).

With `CN1CCN(c2ccc3cc(-c4nc5ccccc5[nH]4)c(=O)oc3c2)CC1`, the growth was 94.9% (inactive).

Turning to `CCC1=C[C@@H]2CN(C1)Cc1c([nH]c3ccccc13)[C@@](C(=O)OC)(c1cc3c(cc1OC)N(C=O)[C@H]1[C@@](O)(C(=O)OC)[C@H](OC(C)=O)[C@]4(CC)[C@@H]5C[C@@H]5CN5CC[C@]31[C@@H]54)C2`, the growth is 60.9% (inactive).

On to `O=S(=O)(c1ccccc1)n1ccc(-c2ccc3c(c2)CCO3)n1`, for which the growth was 86.2% (inactive).

`COC1=CC(c2ccc[nH]2)=N/C1=C\c1[nH]c(C)c(CCCn2cc(CCCCCCCCC[C@@H]3Cc4cc(O)ccc4C4CC[C@]5(C)[C@@H](O)CC[C@H]5C43)nn2)c1C` (stereo partly specified): the growth was 75.9% (inactive).

Turning to `CCn1cc(C(=O)O)c(=O)c2cc(F)c(N3CCN(S(=O)(=O)c4ccc(OC)c(OC)c4)CC3)cc21`, the growth was 102% (inactive).

As for `COc1cc2nc(SCc3cc(OC)c(OC)c(OC)c3)n(Cc3ccccc3)c(=O)c2cc1OC`, the growth is 39.2% (inactive).

In the case of `O=[N+]([O-])c1cc(S(=O)(=O)OCC2CO2)ccc1Cl` (stereo unspecified), the growth is 90.1% (inactive).

For the molecule `Nc1c(C(=O)Nc2ccccc2)sc2nc3c(cc12)CCC3`, the growth was 80.4% (inactive).

As for `COc1ccc([N+](=O)[O-])c(/C=C/C(=O)c2ccccn2)c1`, the growth was 100% (inactive).

As for `CC(C(=O)n1cc(-c2ccccc2)c(-c2ccccc2)c1)c1ccccc1` (stereo unspecified), the growth is 112% (inactive).

Regarding `CCNCc1ccncc1`, the growth is 119% (inactive).

In the case of `NCCSC(c1ccccc1)(c1ccccc1)c1ccccc1`, the growth was 43% (inactive).

In the case of `O=C(O)c1ccc(-n2c(=O)c3ccccc3c3ccccc3c2=O)cc1`, the growth is 113% (inactive).

As to `COc1cc(/C=C2\C=C(c3ccc(F)cc3)N(Cc3ccccc3)C2=O)cc(OC)c1OC`, the growth is 94.2% (inactive).

`COc1ccc(/C=C2\C(=O)N(C(=O)c3csc(NC(C)=O)n3)N=C2C)cc1`: the growth was 110% (inactive).

Consider `COc1cccc(NC(=O)Cn2cc3c(=O)oc4ccccc4c3n2)c1`, for which the growth is 94% (inactive).

Turning to `CNC(C)=O`, the growth was 101% (inactive).

In the case of `C=C1C(=O)O[C@H]2[C@H](O)[C@@H](C)CCC/C(C)=C/CC[C@@]3(C)O[C@@H]3C[C@@H]12`, the growth was 95.1% (inactive).

On to `CC(=O)Nc1ccc(S(=O)(=O)NC(CCC(=O)Nc2ccc(Cl)cc2)C(=O)O)cc1` (stereo unspecified), for which the growth is 94.4% (inactive).

Regarding `Cn1c(C(N)=O)cc2c1-c1nc(NC3CCCCC3)ncc1CCC2`, the growth was 97.4% (inactive).

In the case of `Cc1nc2sccn2c1-c1csc(Nc2ccccc2Cl)n1`, the growth is 65.6% (inactive).

Consider `Cc1ccc(Cn2c(-c3cccs3)nc3ccccc32)cc1`, for which the growth was 111% (inactive).

As to `COC1=CC(c2ccc[nH]2)=N/C1=C\c1[nH]c(C)c(C(=O)CCCCC(=O)Nc2ccccc2)c1C`, the growth is 63.9% (inactive).

In the case of `COc1ccc(-c2cn[nH]c2-c2cc(OC)c3c(c2)OCCO3)cc1`, the growth is 49.3% (inactive).

With `COc1ccc(/C=C/c2nc(N3CCOCC3)c3cc(F)c(F)cc3n2)cc1OC`, the growth was 52.4% (inactive).

As for `O=c1oc2cc(OS(=O)(=O)c3ccc(F)cc3)ccc2c2c1CCCCC2`, the growth is 86.1% (inactive).

Consider `CCn1cc(C(=O)O)c(=O)c2cc(F)c(N3CCN(S(=O)(=O)c4ccc(Cl)cc4Cl)CC3)cc21`, for which the growth is 107% (inactive).

For the molecule `O=C(CN1CCN(c2cc3c(cc2F)c(=O)c(C(=O)O)cn3C2CC2)CC1)Nc1ccc(C(=O)/C=C/c2ccccc2)cc1`, the growth was 85.7% (inactive).

On to `O=C(CC(O)c1ccncc1)c1ccccc1` (stereo unspecified), for which the growth is 105% (inactive).

As for `CCn1cc(C(=O)O)c(=O)c2cc(F)c(N3CCN(S(=O)(=O)c4cccc5ccccc45)CC3)cc21`, the growth was 59.2% (inactive).

For `CCN(CC)CCCC(C)N=c1cc(Nc2cc(=NC(C)CCCN(CC)CC)c3cc(OC)ccc3o2)oc2ccc(OC)cc12` (stereo unspecified), the growth was -94.6% (active).

As to `NC(=S)NN=C1CCCCC1`, the growth is 98.3% (inactive).

(Values after PubChem BioAssay (NCI).)
